High-throughput results as filed in PubChem.
Sampled rows, rich in hits. Any-hit rate of the full collection: about 5.1%.
NR3A LBD binder: modulates the human NR3A ligand-binding domain | NR3A LBD differential scanning fluorimetry, Tm shift; 0% = protein alone, 100% = glycine-bound protein | Tm shift relative to glycine control, % at 25 µM | 2.5% of 340,000 active | AID 1259313;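 active means melting temperature shift of at least 10% of the positive control shift, at one fixed dose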
TMEM16A act: activators or potentiators of mouse TMEM16A chloride channel | Q8BHY3 | HEK293 TMEM16A/YFP-H148Q/I152L, iodide quench fluorescence; active compounds read low | B-score at 10 µM | 0.3% of 340,000 active | AID 623877;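 active means fluorescence-ratio B-score plate-corrected deviation score at least 3 library SD below zero, with starting fluorescence score within 5 deviations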;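 further: channel opened by trigger with iodide after compound preincubation; score built on the fluorescence ratio of max minus min over baseline; more negative score means more quench and so TMEM16A activation or potentiation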
CRFR2-BP ag: agonists of human CRF-binding protein/CRF-R2 receptor complex. activation, % at 13.2 µM. 0.46% of 350,000 active. HEK293 CRF-R2/CRF-BP, calcium dye fluorescence (FLIPR); percent of saturating CRF peptide response;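 active means activation of at least 50%, plus an integration ratio under a set limit after plate pattern correction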;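 further: plate controls were neutral control wells without compound for no effect and CRF at EC100 for full effect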
CRFR2-BP antag: blocks CRF-induced signaling of the CRF-BP/CRF-R2 complex. HEK293 CRF-R2/CRF-BP, CRF-induced calcium fluorescence. inhibition, % at 11.8 µM. 0.59% of 350,000 active;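 active means inhibition of the ligand-induced calcium signal above about 50% at the single tested concentration, limit read from the data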
TMEM16A inh: blocks the mouse calcium-activated chloride channel TMEM16A; Q8BHY3; HEK293 TMEM16A/YFP iodide influx fluorescence, ionomycin; normalized B-score (activity score, 25-100; higher = stronger inhibition) at 10 µM; 1.2% of 310,000 active; AID 588511;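 active means ratio plate-corrected score three or more library SD toward inhibition, starting fluorescence score within five deviations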;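 further: score derived from kinetic fluorescence span divided by baseline fluorescence per well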
MPTP inh: permeability transition pore inhibition; isolated mouse mitochondria, Ca2+ swelling absorbance, 30 min; inhibition, % at 10 µM; 1.4% of 360,000 active;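 active means inhibition of 50% or more, scaled per plate between neutral and stimulator controls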;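 further: 0% = DMSO wells given calcium and 100% = 1 mM EGTA wells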
An asterisk follows results filed as active; i = inactive; · = no result shown.

SMILES	NR3A LBD binder	TMEM16A act	CRFR2-BP ag	CRFR2-BP antag	TMEM16A inh	MPTP inh
COc1ccc(NC(=O)Cn2nnc(C(=O)NCc3cccs3)c2N)cc1OC	0	i	0	9	i	0
CC1CN(S(=O)(=O)c2csc(C(=O)Nc3ccccc3)c2)CC(C)O1 (stereo not drawn)	16*	i	-2	24	i	0
NC(Cc1ccc(Cl)cc1)c1csc(NC(=O)Nc2ccccc2-c2ccccc2)n1 (stereo not drawn)	·	·	·	·	·	4
CCCCn1c(N)c(N(CC(C)C)C(=O)CCNC(=O)c2ccc(Cl)cc2)c(=O)[nH]c1=O	1	i	1	0	i	1
COc1cc(/C=C/C(=O)/C=C(O)/C=C/c2ccc(O)c(OC)c2)ccc1O	27*	i	130*	-75	·	5
Cc1ccnc2nc(C(=O)OCC(=O)Nc3ccccc3C(C)(C)C)nn12	-1	i	-1	-6	i	-1
CC(C)c1ccc(C2NC(=O)c3ccccc3O2)cc1 (stereo not drawn)	-1	i	0	-17	i	0
Cc1ccc(NC2=C(Cl)C(=O)c3ccccc3C2=O)cc1	-5	i	-1	91*	i	2
COc1ccc(C2CC(c3ccncc3)=NN2c2ccc(S(N)(=O)=O)cc2)cc1 (stereo not drawn)	-3	·	0	-35	·	-2
Cc1cc(C)n2nc(CC(=O)NNC(=O)c3ccccc3Cl)nc2n1	1	i	1	103*	i	-2
CCOC(=O)C1CCCN(c2ncnc3c2cnn3-c2ccc(OC)cc2)C1 (stereo not drawn)	-1	i	-2	-18	i	2
O=C(Nc1ccccc1)Nc1ccccc1	7	i	0	4	·	0
O=C(/C=C/c1ccc([N+](=O)[O-])cc1)NCc1cccnc1	0	i	1	15	i	0
O=C(CSc1ncnc2sc3c(c12)CCC3)NCC1CCCO1 (stereo not drawn)	5	i	-1	10	i	0
O=C(Nc1ccccc1C(=O)Nc1nnc(C(F)(F)F)s1)c1ccccc1	4	-6.2*	60*	37	100*	1
CCCCCC(=O)Cc1cc(O)cc2c1C(=O)Oc1cc(O)c(C(=O)O)c(CCCCC)c1O2	3	·	2	17	25*	·
Cc1cccc(NC(=O)c2cccc(NC(=O)c3ccco3)c2)c1	1	i	0	28	·	2
Cc1ccc(O)c(-c2cc(C(=O)NCc3ccncc3)[nH]n2)c1	0	i	0	2	i	0
COc1ccc(S(=O)(=O)N2CCCCCC2)cc1C(=O)N(C)Cc1ccc(Cl)cc1Cl	·	-22*	104*	-103	i	0
CC(C)(C)NC(=O)N1CCC(CO)(Cc2ccccc2Cl)CC1	0	-6.9*	5	-32	i	-1
C=CCCC(=O)Nc1nc(C)c(-c2csc(Nc3cc(Cl)ccc3OC)n2)s1	3	i	0	-7	i	-1
O=C(Nc1nc(-c2ccccn2)cs1)Nc1ccc(F)cc1F	14*	i	0	-17	i	0
C=C(C)c1cccc(C(C)(C)NC(=O)N2CCN(C(=O)OCC)CC2)c1	·	·	-2	3	·	-2
CCOc1ccc(-c2c(C(=O)N/N=C/c3ccc(Cl)cc3)nnn2-c2nonc2N)cc1	13*	i	0	-61	i	-1
COc1cc(N)cc(NC(=O)c2ccncc2)c1	2	i	0	6	i	-2
SMILES	NR3A LBD binder	TMEM16A act	CRFR2-BP ag	CRFR2-BP antag	TMEM16A inh	MPTP inh
O=C1CN(C(=O)COC(=O)c2ccc([N+](=O)[O-])o2)c2ccccc2N1	1	i	1	-9	·	-1
Cc1ccc(-c2cc(C(=O)N/N=C/c3c[nH]c4ccccc34)[nH]n2)cc1	27*	-5.4*	1	-16	·	1
CCOc1ccc(N/C(SCc2cccc([N+](=O)[O-])c2)=C(/C#N)C(N)=O)cc1	-4	i	-4	-4	i	2
Cc1ccc(S(=O)(=O)NCC(=O)OCC(=O)N(CCC#N)c2ccccc2)cc1	0	i	-1	-8	·	-1
O=C(Cc1cccc(NC(=O)C2CCN(S(=O)(=O)c3cccc([N+](=O)[O-])c3)CC2)c1)Nc1cccc(C(=O)N2CCOCC2)c1	-1	·	-3	7	·	1
CCN(CC)c1ccc(/C=N/n2c(-c3ccccc3Br)n[nH]c2=S)cc1	-9	i	0	-11	i	14
CCOc1ccc2c(c1)s/c(=N\S(=O)(=O)c1ccc(OC)cc1)n2C(F)F	5	i	-1	22	25*	2
Brc1cc(-c2ccccc2)nc(-c2ccccc2)n1	1	i	4	1	i	-2
O=C(Nc1ccc(F)cc1)C(CCc1ccccc1)N1CCN(C(=O)c2ccco2)CC1 (stereo not drawn)	·	·	·	·	·	2
O=C(Nc1ccc(N=Nc2ccccc2)cc1)c1ccccc1Cl	15*	i	-1	12	i	4
CN1CCN(S(=O)(=O)c2cc([N+](=O)[O-])ccc2N/N=C/c2ccc(Cl)cc2)CC1	2	i	2	10	i	0
CCOC(=O)c1cccc(NS(=O)(=O)Cc2ccccc2)c1	0	i	-4	149*	i	-1
CCOC(=O)Cc1nn(Cc2nc(-c3ccc(C)cc3)cs2)c(=O)c2ccccc12	-1	i	1	8	25*	5
CC(C)=CCc1c(O)ccc(C(=O)Cc2ccccc2)c1O	18*	i	8	-8	i	7
COC(=O)C1=CN(Cc2ccc(OC)cc2)C=C(C(=O)OC)C1c1cccs1	1	i	-1	111*	i	1
O=C(CNc1cccc2ccccc12)N/N=C/c1cccc(Oc2ccccc2)c1	17*	i	-1	-12	i	-1
O=C1NCCCCC1NS(=O)(=O)c1ccccc1 (stereo not drawn)	2	i	1	-2	i	0
CNC[C@H](CC1CCCCC1)NC[C@H](Cc1ccccc1)NCCC12CC3CC(CC(C3)C1)C2	-8	i	29	-61	100*	6
Cc1occc1C(=O)Nc1ccc2ccccc2c1	24*	i	2	-10	i	-4
